Residue numbers refer to the chain shown, from its start.

We go through twelve molecules from publication PMC8222333, “AsCas12a ultra nuclease facilitates the rapid generation of therapeutic cell medicines”.

Targets include dAsCas12a S542R (Acidaminococcus sp., UniProt U2UMQ6 1-1307, S542R;D908A;E993A;D1235A); d-enCas12a (Acidaminococcus sp., UniProt U2UMQ6 1-1307, E174R;S542R;K548R;D908A;E993A;D1235A); d-enCas12a-Ultra (Acidaminococcus sp., UniProt U2UMQ6 1-1307, E174R;S542R;K548R;M537R;F870L;D908A;E993A;D1235A).
Common to all, as to assay: Spec-seq (native PAGE EMSA with sequencing of bound and unbound); 25 mM Tris-HCl pH 7.4, 150 mM KCl, 5 mM MgCl2, 10% glycerol, 1 mM DTT, 40 ng/uL salmon sperm DNA; 400 nM Cas12a, 480 nM crRNA, 50 nM library, 37 C 1 h; native PAGE at room temperature; high values mean tight binding
What all share (conditions): protein: recombinant
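Further: relative affinity from the bound to unbound sequence frequency ratio in Spec-seq.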

B1: TCAT (dsDNA)
DNA 1: GCTATCTAGTGCTCAGTACGCACTGTCATAGGAAACTTCTGGCAGGACCAGGTCATGAGATCGGAAGAGCACACGTCTGAACTCCAGTCA
DNA 2: TGACTGGAGTTCAGACGTGTGCTCTTCCGATCTCATGACCTGGTCCTGCCAGAAGTTTCCTATGACAGTGCGTACTGAGCACTAGATAGC
RNA: AAUUUCUACUCUUGUAGAUAGGAAACUUCUGGCAGGACC
As to B1, the binding signal is -8.4 lnKA with dAsCas12a S542R, -5.72 lnKA with d-enCas12a and -3.42 lnKA with d-enCas12a-Ultra.

B2: ACGC (dsDNA)
DNA 1: B1 DNA 1 with T26A, A28G, T29C
DNA 2: B1 DNA 2 with A62G, T63C, A65T
RNA: B1 RNA
For B2, the binding signal in the test with d-enCas12a is -5.66 lnKA; with d-enCas12a-Ultra, -3.42 lnKA.

B3: TGCG (dsDNA)
DNA 1: B1 DNA 1 with C27G, A28C, T29G
DNA 2: B1 DNA 2 with A62C, T63G, G64C
RNA: B1 RNA
In the case of B3, the results for the binding signal with dAsCas12a S542R, in the test with d-enCas12a and with d-enCas12a-Ultra were -8.2 lnKA, -3.38 lnKA and -0.977 lnKA, respectively.

B4: TGAT (dsDNA)
DNA 1: B1 DNA 1 with C27G
DNA 2: B1 DNA 2 with G64C
RNA: B1 RNA
As to B4, the binding signal is -8.47 lnKA with dAsCas12a S542R, -5.85 lnKA with d-enCas12a and -3.37 lnKA with d-enCas12a-Ultra.

B5: TGGC (dsDNA)
DNA 1: B1 DNA 1 with C27G, A28G, T29C
DNA 2: B1 DNA 2 with A62G, T63C, G64C
RNA: B1 RNA
Consider B5, for which the values for the binding signal in the test with dAsCas12a S542R, with d-enCas12a and with d-enCas12a-Ultra were -8.19 lnKA, -5.4 lnKA and -3.03 lnKA, respectively.

B6: AAGC (dsDNA)
DNA 1: B1 DNA 1 with T26A, C27A, A28G, T29C
DNA 2: B1 DNA 2 with A62G, T63C, G64T, A65T
RNA: B1 RNA
Turning to B6, the binding signal was -5.85 lnKA with d-enCas12a and -3.34 lnKA in the test with d-enCas12a-Ultra.

B7: TGAC (dsDNA)
DNA 1: B1 DNA 1 with C27G, T29C
DNA 2: B1 DNA 2 with A62G, G64C
RNA: B1 RNA
As to B7, the binding signal in the test with dAsCas12a S542R is -8.67 lnKA; with d-enCas12a it was -5.25 lnKA; in the test with d-enCas12a-Ultra, -2.74 lnKA.

B8: TGGG (dsDNA)
DNA 1: B1 DNA 1 with C27G, A28G, T29G
DNA 2: B1 DNA 2 with A62C, T63C, G64C
RNA: B1 RNA
As for B8, the results for the binding signal with dAsCas12a S542R, in the test with d-enCas12a and in the test with d-enCas12a-Ultra were -8.57 lnKA, -5.93 lnKA and -3.42 lnKA, respectively.

B9: TGCT (dsDNA)
DNA 1: B1 DNA 1 with C27G, A28C
DNA 2: B1 DNA 2 with T63G, G64C
RNA: B1 RNA
B9: the binding signal was -8.2 lnKA in the test with dAsCas12a S542R, -4 lnKA in the test with d-enCas12a and -1.2 lnKA in the test with d-enCas12a-Ultra.

B10: GCGG (dsDNA)
DNA 1: B1 DNA 1 with T26G, A28G, T29G
DNA 2: B1 DNA 2 with A62C, T63C, A65C
RNA: B1 RNA
For B10, the binding signal is -5.85 lnKA in the test with d-enCas12a and -3.63 lnKA with d-enCas12a-Ultra.

B11: TGAG (dsDNA)
DNA 1: B1 DNA 1 with C27G, T29G
DNA 2: B1 DNA 2 with A62C, G64C
RNA: B1 RNA
As for B11, the binding signal is -8.4 lnKA with dAsCas12a S542R, -5.65 lnKA in the test with d-enCas12a and -3.4 lnKA in the test with d-enCas12a-Ultra.

B12: GTAC (dsDNA)
DNA 1: B1 DNA 1 with T26G, C27T, T29C
DNA 2: B1 DNA 2 with A62G, G64A, A65C
RNA: B1 RNA
On to B12, for which the binding signal is -5 lnKA in the test with d-enCas12a and -1.95 lnKA in the test with d-enCas12a-Ultra.
